# In PubChem BioAssay AID1159580 (chemical genetic matrix, 2015):
# Where “and” joins values, the source holds several entries; their conditions need not be identical. Equal values may be shown once. Screen size: about 5,500 compounds; about 2,000 (36%) were called active. Not shown: some 18% with an inconclusive outcome. Some of the results follow. A number with no mark means an inactive call. No stated cut-off is given here; in the data, active means normalized growth mostly below about 0.91 (no sharp cut-off); inconclusive means no clear call, values can overlap the other calls; inactive means mostly above about 0.92.
# Assay: chemical genetic growth profiling, strain panel (AID 1159580);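 further: tested at 20 µM; growth read once vehicle control cultures reached saturation at 30 °C; 1 = growth at the plate median or of vehicle wells; lower values mean less growth of the strain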
# Settings: S. cerevisiae deletion strains, growth OD
# [1] = locus YDL101C, strain DUN1, hits give low values
# [2] = locus YHR030C, strain SLT2, hits give low values
# [3] = locus YHR079C, strain IRE1, hits give low values
# [4] = locus YJL095W, strain BCK1, hits give low values
# [5] = locus YJR066W, strain TOR1, hits give low values
# [6] = locus YLR113W, strain HOG1, hits give low values
# [7] = locus YNL183C, strain NPR1, hits give low values
# [8] = locus YOR061W, strain CKA2, hits give low values
# [9] = locus YOR231W, strain MKK1, hits give low values
# [10] = locus YPL256C, strain CLN2, hits give low values
# [11] = locus YGR229C, strain SMI1, hits give low values
# [12] = locus YMR307W, strain GAS1, hits give low values
# [13] = locus YNL153C, strain GIM3, hits give low values
# [14] = locus YPL055C, strain LGE1, hits give low values
# [15] = locus YPL241C, strain CIN2, hits give low values
structure (smiles),measurement,setting,value
N#Cc1ccc(NC(=O)Nc2cccc3ccccc23)cc1,normalized growth,"locus YAR019C, strain CDC15, hits give low values",0.965
same,normalized growth,"locus YBL105C, strain PKC1, hits give low values",0.974
same,normalized growth,"locus YBR135W, strain CKS1, hits give low values",0.96
same,normalized growth,"locus YBR136W, strain MEC1, hits give low values",0.971
same,normalized growth,"locus YBR160W, strain CDC28, hits give low values",0.96
same,normalized growth,"locus YDL017W, strain CDC7, hits give low values",0.974
same,normalized growth,"locus YDL028C, strain MPS1, hits give low values",0.971
same,normalized growth,[1],0.992
same,normalized growth,"locus YDL108W, strain KIN28, hits give low values",0.958
same,normalized growth,"locus YDL132W, strain cdc53, hits give low values",0.972
same,normalized growth,"locus YDL214C, strain PRR2, hits give low values",0.928
same,normalized growth,"locus YDR052C, strain DBF4, hits give low values",0.995
same,normalized growth,"locus YDR054C, strain cdc34, hits give low values",0.957
same,normalized growth,"locus YDR226W, strain ADK1, hits give low values",0.985
same,normalized growth,"locus YDR477W, strain SNF1, hits give low values",0.926
same,normalized growth,"locus YER123W, strain YCK3, hits give low values",0.919
same,normalized growth,"locus YER133W, strain GLC7, hits give low values",0.955
same,normalized growth,"locus YFL009W, strain cdc4, hits give low values",0.967
same,normalized growth,"locus YFL029C, strain CAK1, hits give low values",0.968
same,normalized growth,"locus YFR003C, strain YPI1, hits give low values",0.968
same,normalized growth,"locus YFR019W, strain FAB1, hits give low values",0.932
same,normalized growth,"locus YFR028C, strain CDC14, hits give low values",0.958
same,normalized growth,"locus YGR040W, strain KSS1, hits give low values",0.921
same,normalized growth,"locus YGR052W, strain FMP48, hits give low values",0.979
same,normalized growth,"locus YGR092W, strain DBF2, hits give low values",0.923
same,normalized growth,[2],0.938
same,normalized growth,[3],0.924
same,normalized growth,"locus YHR082C, strain KSP1, hits give low values",0.986
same,normalized growth,"locus YHR205W, strain SCH9, hits give low values",0.89
same,normalized growth,"locus YIL147C, strain SLN1, hits give low values",0.963
same,normalized growth,[4],0.962
same,normalized growth,"locus YJL128C, strain PBS2, hits give low values",0.955
same,normalized growth,"locus YJL157C, strain FAR1, hits give low values",0.929
same,normalized growth,"locus YJR016C, strain ILV3, hits give low values",0.966
same,normalized growth,"locus YJR066W, strain TOR1 (second series), hits give low values",0.903
same,normalized growth,[5],0.972
same,normalized growth,"locus YKL048C, strain ELM1, hits give low values",0.949
same,normalized growth,"locus YKL067W, strain YNK1, hits give low values",0.941
same,normalized growth,"locus YKL101W, strain HSL1, hits give low values",0.916
same,normalized growth,"locus YKL193C, strain SDS22, hits give low values",0.963
same,normalized growth,"locus YKL203C, strain TOR2, hits give low values",0.998
same,normalized growth,[6],0.832 (active)
same,normalized growth,"locus YLR133W, strain CKI1, hits give low values",0.913
same,normalized growth,"locus YLR403W, strain SFP1, hits give low values",0.892
same,normalized growth,"locus YML070W, strain DAK1, hits give low values",0.901
same,normalized growth,"locus YMR001C, strain CDC5, hits give low values",0.967
same,normalized growth,"locus YMR205C, strain PFK2 (second series), hits give low values",0.939
same,normalized growth,"locus YMR277W, strain FCP1, hits give low values",0.966
same,normalized growth,"locus YNL006W, strain LST8, hits give low values",0.978
same,normalized growth,"locus YNL020C, strain ARK1, hits give low values",0.917
same,normalized growth,"locus YNL161W, strain CBK1, hits give low values",0.963
same,normalized growth,[7],0.943
same,normalized growth,"locus YNL207W, strain RIO2, hits give low values",0.968
same,normalized growth,"locus YNL222W, strain SSU72, hits give low values",0.967
same,normalized growth,"locus YNL307C, strain MCK1 (second series), hits give low values",0.925
same,normalized growth,"locus YOL078W, strain AVO1, hits give low values",0.972
same,normalized growth,"locus YOL136C, strain PFK27, hits give low values",0.91
same,normalized growth,[8],0.929
same,normalized growth,"locus YOR119C, strain RIO1, hits give low values",0.966
same,normalized growth,[9],0.887
same,normalized growth,"locus YOR329C, strain SCD5, hits give low values",0.976
same,normalized growth,"locus YPL031C, strain PHO85, hits give low values",0.92
same,normalized growth,"locus YPL153C, strain RAD53, hits give low values",0.925
same,normalized growth,"locus YPL204W, strain HRR25, hits give low values",0.909
same,normalized growth,"locus YPL209C, strain IPL1, hits give low values",0.967
same,normalized growth,[10],0.872
same,normalized growth,"locus YPR025C, strain CCL1, hits give low values",0.967
same,normalized growth,"locus YPR106W, strain ISR1, hits give low values",0.958
same,normalized growth,"locus YPR111W, strain DBF20, hits give low values",0.952
same,normalized growth,"strain NNK1, hits give low values",0.967
same,normalized growth,"strain TSCII, hits give low values",0.969
O=C(Nc1ccccc1)c1ccccc1O,normalized growth,"locus YBR021W, strain FUR4, hits give low values",1.18 [resistant] (active)
same,normalized growth,"locus YBR229C, strain ROT2, hits give low values",1.01
same,normalized growth,"locus YCL029C, strain bik1, hits give low values",0.953
same,normalized growth,"locus YDL035C, strain GPR1, hits give low values",0.954
same,normalized growth,"locus YDL074C, strain BRE1, hits give low values",0.904
same,normalized growth,[1],0.956
same,normalized growth,"locus YDL185W, strain tfp1, hits give low values",0.927
same,normalized growth,"locus YDL192W, strain arf1, hits give low values",0.941
same,normalized growth,"locus YDR101C, strain arx1, hits give low values",0.953
same,normalized growth,"locus YDR162C, strain NBP2, hits give low values",0.963
same,normalized growth,"locus YDR318W, strain mcm21, hits give low values",0.981
same,normalized growth,"locus YDR388W, hits give low values",0.988
same,normalized growth,"locus YDR502C, strain sam2, hits give low values",0.939
same,normalized growth,"locus YEL061C, strain CIN8, hits give low values",0.995
same,normalized growth,"locus YER110C, hits give low values",0.962
same,normalized growth,"locus YER155C, strain BEM2, hits give low values",0.98
same,normalized growth,"locus YER167W, strain BCK2, hits give low values",0.982
same,normalized growth,"locus YGL078C, strain dbp3, hits give low values",0.943
same,normalized growth,"locus YGL086W, strain mad1, hits give low values",0.966
same,normalized growth,"locus YGL248W, strain PDE1, hits give low values",0.981
same,normalized growth,"locus YGR078C, strain PAC10, hits give low values",0.94
same,normalized growth,"locus YGR135W, strain pre9, hits give low values",0.944
same,normalized growth,[11],0.909
same,normalized growth,"locus YGR252W, strain gcn5, hits give low values",0.847
same,normalized growth,[2],0.992 and 0.935
same,normalized growth,"locus YHR079C, strain IRE1 (second series), hits give low values",0.979
same,normalized growth,[3],0.921
same,normalized growth,"locus YHR094C, strain hxt1, hits give low values",0.989
same,normalized growth,"locus YHR129C, strain ARP1, hits give low values",0.991
same,normalized growth,"locus YHR200W, strain rpn10, hits give low values",0.963
same,normalized growth,"locus YIL066C, strain RNR3, hits give low values",0.986
same,normalized growth,"locus YIL073C, strain SPO22, hits give low values",0.874
same,normalized growth,"locus YIL125W, strain kgd1, hits give low values",0.984
same,normalized growth,"locus YIR030C, strain dcg1, hits give low values",0.976
same,normalized growth,[4],0.929 and 0.932
same,normalized growth,"locus YJL134W, strain LCB3, hits give low values",0.987
same,normalized growth,"locus YJL168C, strain set2, hits give low values",0.992
same,normalized growth,"locus YJL187C, strain SWE1 (second series), hits give low values",0.941
same,normalized growth,"locus YJR043C, strain POL32, hits give low values",0.924
same,normalized growth,[5],0.901
same,normalized growth,"locus YKL009W, strain mrt4, hits give low values",0.891
same,normalized growth,"locus YKL068W, hits give low values",0.964
same,normalized growth,"locus YKL085W, strain MDH1 (second series), hits give low values",0.98
same,normalized growth,"locus YKL085W, strain MDH1, hits give low values",0.98
same,normalized growth,"locus YKR001C, strain vps1, hits give low values",0.897 (active)
same,normalized growth,"locus YLR039C, strain RIC1, hits give low values",0.949
same,normalized growth,"locus YLR058C, strain SHM2, hits give low values",0.99
same,normalized growth,"locus YLR102C, strain apc9, hits give low values",0.976
same,normalized growth,[6],0.791 (active)
same,normalized growth,"locus YLR262C, strain YPT6, hits give low values",0.945
same,normalized growth,"locus YLR268W, strain sec22, hits give low values",0.916
same,normalized growth,"locus YLR330W, strain CHS5, hits give low values",0.983
same,normalized growth,"locus YLR342W, strain FKS1 (second series), hits give low values",0.968
same,normalized growth,"locus YLR371W, strain rom2, hits give low values",0.964
same,normalized growth,"locus YLR418C, strain cdc73, hits give low values",0.934
same,normalized growth,"locus YML016C, strain PPZ1, hits give low values",1
same,normalized growth,"locus YML032C, strain rad52, hits give low values",0.98
same,normalized growth,"locus YML124C, strain tub3, hits give low values",0.988
same,normalized growth,"locus YMR078C, strain ctf18, hits give low values",0.956
same,normalized growth,"locus YMR223W, strain ubp8, hits give low values",0.941
same,normalized growth,[12],0.986
same,normalized growth,"locus YNL067W, strain RPL9B, hits give low values",0.9
same,normalized growth,[13],0.94
same,normalized growth,[7],0.885
same,normalized growth,"locus YNL233W, strain BNI4, hits give low values",0.945
same,normalized growth,"locus YNL250W, strain rad50, hits give low values",0.952
same,normalized growth,"locus YNL271C, strain bni1, hits give low values",0.959
same,normalized growth,"locus YNL298W, strain CLA4, hits give low values",0.971
same,normalized growth,"locus YNL307C, strain MCK1, hits give low values",0.974
same,normalized growth,"locus YNR052C, strain pop2, hits give low values",0.978
same,normalized growth,"locus YOL012C, strain htz1",1.23
same,normalized growth,"locus YOL147C, strain pex11, hits give low values",0.987
same,normalized growth,[8],0.997
same,normalized growth,"locus YOR069W, strain VPS5, hits give low values",0.995
same,normalized growth,"locus YOR136W, strain idh2, hits give low values",0.983
same,normalized growth,"locus YOR144C, strain elg1, hits give low values",0.994
same,normalized growth,"locus YOR184W, strain ser1, hits give low values",0.861 (active)
same,normalized growth,[9],0.929
same,normalized growth,"locus YOR316C, strain cot1, hits give low values",0.989
same,normalized growth,[14],0.921
same,normalized growth,[15],0.994
same,normalized growth,[10],0.901
same,normalized growth,"locus YPR119W, strain clb2, hits give low values",0.98
same,normalized growth,"locus YPR141C, strain kar3, hits give low values",0.969
same,normalized growth,"locus YPR163C, strain tif3, hits give low values",0.982
same,normalized growth,"locus YPR167C, strain met16, hits give low values",0.966
same,normalized growth,"strain wtn01, hits give low values",0.907
CCCn1c(=O)c2[nH]c(-c3ccc(OCC(=O)Nc4ccc(C#N)cc4)cc3)nc2n(CCC)c1=O,normalized growth,"locus YAL040C, strain CLN3, hits give low values",0.979
same,normalized growth,"locus YCL061C, strain MRC1 (second series), hits give low values",0.998
same,normalized growth,"locus YDR363W, strain ESC2, hits give low values",1.02
same,normalized growth,"locus YER002W, strain NOP16, hits give low values",1
same,normalized growth,[11],0.995
same,normalized growth,"locus YMR263W, strain SAP30, hits give low values",0.982
same,normalized growth,[12],1.02
same,normalized growth,[13],1.01
same,normalized growth,"locus YNL175C, strain NOP13, hits give low values",0.994
same,normalized growth,"locus YNL197C, strain WHI3, hits give low values",0.978
same,normalized growth,"locus YNL224C, strain SQS1, hits give low values",0.992
same,normalized growth,"locus YOR083W, strain WHI5 (second series), hits give low values",0.992
same,normalized growth,[14],0.998
same,normalized growth,[15],0.973
